Among all 69,000 compounds or so, about 8,600 (12%) showed an effect of 50% or more. The entries come from a sample that favours strong results as a whole.
Tested on: Plasmodium berghei
Test: Screen against P. berghei liver stage (PbLuc), transformed with Luciferase, at 10uM
Format: functional, HepG2
Conditions: tested at 10 uM

Structure (SMILES) | INHIBITION
Cc1noc(C2CN(Cc3ccc4c(c3)CCO4)C2)n1 | -5.01%
O=C(NCCN1CCC(c2cccs2)CC1)c1ccc(F)cc1Cl | 56.6%
COCCCN(Cc1ccncc1)c1cc(C)ncn1 | 10%
COc1nsc2nc(C3CCCN3C(C)=O)ccc12 (stereo unspecified) | 26.12%
CN1CCC(Oc2ccc(-n3ccnc3-c3ccncc3)cc2)CC1 | 49.4%
c1ccc(CNc2ccccc2N2CCCC2)nc1 | 74.8%
Cc1cnn(CC2CN(Cc3nnc(-c4ccccc4)o3)CCO2)c1 (stereo unspecified) | -13.3%
CN(C)Cc1cnc2n1CCN(Cc1ccsc1)CC2 | 16.8%
CC(Cn1cc(Br)cn1)C(=O)Nc1ccc(Br)cn1 (stereo unspecified) | 81%
COc1cccc(OCC2CCCN(C(=O)c3cc(C)n[nH]3)C2)c1 (stereo unspecified) | 10.5%
CC(NC(=O)c1cc(=O)n(C)c(=O)n1C)c1ccccc1-n1cccn1 (stereo unspecified) | 0.426%
CCc1ncc2c(n1)CN(c1nc(C)ccc1C(=O)O)C2 | 9.55%
Cc1cnc(N2CCC3(CCN(CC4CCCC4)C3=O)CC2)nc1 | -9.74%
c1cc(-c2c[nH]nc2C2CCCCC2)nc(N2CCCCCC2)n1 | 90.1%
N#CCCCOc1cccnc1NC(=O)CC1CCCCC1 | 20.9%
CS(=O)(=O)NCCC1CCCCN1C(=O)NCc1ccccn1 (stereo unspecified) | 4.13%
CC(C)(C)NC(=O)CCn1ncc2c(Cl)cccc21 | 47.4%
CC(=O)N1N=C(Cc2ccccc2)OC1C(=O)NCC(=O)OC(C)(C)C (stereo unspecified) | 12.5%
CCC(=O)c1ccc(OCC(=O)NCC2CCCO2)cc1 (stereo unspecified) | 3.48%
Cc1cc(CNC(=O)N2CCc3ccccc3C2CO)c(C)o1 (stereo unspecified) | 2.43%
CCC(CNC(=O)c1ccccc1Br)N1CCc2ccccc2C1 (stereo unspecified) | 56.4%
Cc1cc2nc(C(C)C)cc(N(C)CC3CCCN3C)n2n1 (stereo unspecified) | 33%
CCn1ccnc1CN1CCCN(C(=O)c2csc(C)n2)CC1 | -1.55%
CCc1ccccc1OCCN(C)C(=O)CCN1CCCCO1 | 69.3%

Structure (SMILES) | INHIBITION
COCc1ccccc1NCc1csc(NC(C)=O)n1 | 89%
Cc1cccc(S(=O)(=O)NCC(C)(C)CC(C)O)c1C#N (stereo unspecified) | 18.8%
Cc1cc(CNC(=O)C2CC(=O)N(CCN(C)C)C2)cc(C)n1 (stereo unspecified) | 16.5%
CCNC(=O)N(CCCO)C1CCCc2ccccc21 (stereo unspecified) | 45.7%
COc1cc(C)nc(N2CCN(C(=O)c3cc(C)no3)CC2)n1 | 19.2%
COc1ccc(Br)cc1SCCC(N)=O | 16.1%
CN(C)C(=O)C1(CCCc2ccccn2)CCN1Cc1nccn1C (stereo unspecified) | 5.34%
C[C@@H]1CN(Cc2cc3ccccc3n2C)CC[C@]1(C)O | -13.6%
CN1CCN(c2nsc(-c3ccccc3)c2C#N)CC1 | 33.3%
CN1CCN(c2ccc(Br)cc2NC(=O)c2ccco2)CC1 | 46.3%
COc1ccc2oc(C(C)NC(=O)NC3CCN(C)CC3)c(C)c2c1 (stereo unspecified) | 2.4%
CC(C)CCn1[nH]c(CNc2ccccc2)nc1=O | -7.9%
O=C(NCc1cccnc1-n1cncn1)c1ccncc1 | 51.2%
Cc1cnc(-c2nc(NC3CC3)ncc2-c2cc(C)no2)cn1 | 8.72%
O=C(C1CCOC1)N1Cc2ccccc2OC2(CCOCC2)C1 (stereo unspecified) | 12.8%
CCc1cc(NCC(O)CN2CCCCC2)ncn1 (stereo unspecified) | 27.4%
CC(Cn1cncn1)Nc1ccc(-c2nccn2C)nn1 (stereo unspecified) | 9.91%
COCCC(=O)N1Cc2ccccc2OC2(CCOCC2)C1 | 26.05%
Cc1nc2ccc(C(=O)N3C[C@@H](O)[C@H](N4CCN(C)CC4)C3)cc2[nH]1 | 46%
Cc1cnc(CCNC(=O)NCCc2ccc(O)cc2)s1 | 42.8%
O=C(CN1CCCC1Cn1cncn1)Nc1nncs1 (stereo unspecified) | -8.66%
Cc1[nH]c2c(C)ccc(C)c2c1CC(=O)NCCNc1cccnc1 | -17.2%
CC(C)n1[nH]c(=O)c2c1NC(=O)CC2c1ccc(S(C)(=O)=O)cc1 (stereo unspecified) | -2.43%
CN(Cc1ccoc1)C(=O)C1(Oc2ccc(Cl)cc2)CCNCC1 | 11.9%

Structure (SMILES) | INHIBITION
CCN1CCN(Cc2c(C3CCCC3)[nH]c3ncccc23)CC1 | 20.4%
O=C(c1cccc(F)c1)N1CCCN(Cc2cscn2)CC1 | -75.2%
CC(C)c1noc(C(C)N2CCN(Cc3nc4ccccc4[nH]3)CC2)n1 (stereo unspecified) | 53.3%
CSc1ncccc1C(=O)NCCC(O)c1cccs1 (stereo unspecified) | 26%
CN(Cc1ccncc1)C(CO)c1cccc(Br)c1 (stereo unspecified) | 4.52%
N#Cc1cnn(-c2ccc(C(=O)Nc3ccccn3)cc2)c1N | 28.7%
CCC(C(=O)N1CCN(C(=O)N2CCOCC2)CC1)n1cccn1 (stereo unspecified) | 33%
Cn1cc(CN2CC[C@]3(C[C@H](Oc4ccccn4)CO3)C2)cn1 | 51.4%
Cn1ccc(NC(=O)NC2CCCN(c3ccccc3Cl)C2=O)n1 (stereo unspecified) | 74%
CCSc1cc(C(=O)NC2CCN(C(=O)c3ccccc3)CC2)ccn1 | 33.4%
CNc1nc(C(=O)N2CCn3nc(C(=O)OC)cc3C2)cs1 | 9.16%
COc1ccc(Cl)cc1CN(CC(N)=O)C(C)C | -6.04%
CCOc1nn(CC)cc1-c1nnc(SCc2cccnc2)n1CC | 9%
COc1cccc(CNC(Cc2cccs2)c2nc(C)c(C)s2)c1OC (stereo unspecified) | 42.4%
O=C(CCN1C[C@H]2CC[C@@H]1C2)N1CCN(c2cccc(Cl)c2)C(=O)C1 | -6.94%
COCc1nccc(C2CCCN(Cc3cccc(F)c3)C2)n1 (stereo unspecified) | 20.9%
O=C(NCc1ccccc1)N1CCn2c(Cn3cccn3)cnc2C1 | 39.2%
Cc1cc(N2CCC(NC(=O)CCC3CCCO3)CC2)nc(C)n1 (stereo unspecified) | 62.2%
O=C(NC1CC1)C1(Cc2cc(-c3ccc(F)cc3F)no2)CCOCC1 | 31.6%
Cc1c(CN2CCCC2c2cncc(CN3CCCC3)n2)cnn1C (stereo unspecified) | 12.9%
CC(NC(=O)NCCCO)c1ccc2c(c1)OCCO2 (stereo unspecified) | 52.1%
Cc1nn(CC(=O)NCCc2ccncc2)c(=O)n1Cc1ccccc1 | -45%
O[C@H]1[C@H](NCCc2cnccn2)c2ccccc2C12CCNCC2 | 57.8%

Reference: ChEMBL document CHEMBL4513216, “Probing the Open Global Health Chemical Diversity Library for Multistage-Active Starting Points for Next-Generation Antimalarials” (ACS Infect Dis, 2020)
